Assay results as given in PubChem BioAssay (NCATS).
Unmarked numbers belong to inactive results. Inconclusive results are not listed. Where a call stands in place of a potency, no number is given. Active and inactive are the calls of the source. Unless noted, calls follow the shape of the dose curve; as a rule, active = well fitted curve in the direction sought with a large enough effect; inconclusive = small, poorly fitted or top-dose-only effect, or another doubt; inactive = no such curve, though single readings can be large; an effect the other way counts as inactive or inconclusive.

Legend:
[1] = target: Cytochrome P450 1A2 (Homo sapiens) (UniProt P05177); assay: p450-cyp1a2 (AID 410; calls by dose curve; also: potency is read from the fitted curve at half-maximal effect)
Sequence of Cytochrome P450 1A2 (Homo sapiens) (P05177 whole entry, looked up): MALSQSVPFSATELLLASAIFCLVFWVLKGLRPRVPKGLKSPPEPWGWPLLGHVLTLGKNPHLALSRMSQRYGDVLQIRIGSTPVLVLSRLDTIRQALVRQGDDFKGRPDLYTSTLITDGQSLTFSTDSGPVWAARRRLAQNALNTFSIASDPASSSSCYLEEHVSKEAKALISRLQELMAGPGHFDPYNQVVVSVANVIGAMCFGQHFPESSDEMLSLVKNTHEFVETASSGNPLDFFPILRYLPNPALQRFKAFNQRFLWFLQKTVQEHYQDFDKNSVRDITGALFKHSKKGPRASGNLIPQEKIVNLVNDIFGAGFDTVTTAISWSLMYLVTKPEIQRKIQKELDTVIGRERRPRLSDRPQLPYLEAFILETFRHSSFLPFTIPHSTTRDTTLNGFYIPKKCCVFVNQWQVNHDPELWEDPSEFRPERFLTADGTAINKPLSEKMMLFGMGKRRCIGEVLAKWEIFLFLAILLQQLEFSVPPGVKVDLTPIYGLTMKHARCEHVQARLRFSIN
How it was run: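 Read-out is luminescence from luciferin produced by CYP1A2 demethylation of Luciferin-ME (100uM, at Km). Detection reagent stopped the 60 min NADPH-dependent reaction; signals were normalized to 57 uM furafylline.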

[2] = target: Glucocorticoid receptor (Homo sapiens) (UniProt P04150); assay: GR-GFP Redistribution (AID 450;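 active = compounds whose dose series gives a full or clear partial fitted curve of increased nuclear translocation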; also: potency is read from the fitted curve at half-maximal effect)
Sequence of Glucocorticoid receptor (Homo sapiens) (P04150 whole entry, looked up, the tested form may be a part): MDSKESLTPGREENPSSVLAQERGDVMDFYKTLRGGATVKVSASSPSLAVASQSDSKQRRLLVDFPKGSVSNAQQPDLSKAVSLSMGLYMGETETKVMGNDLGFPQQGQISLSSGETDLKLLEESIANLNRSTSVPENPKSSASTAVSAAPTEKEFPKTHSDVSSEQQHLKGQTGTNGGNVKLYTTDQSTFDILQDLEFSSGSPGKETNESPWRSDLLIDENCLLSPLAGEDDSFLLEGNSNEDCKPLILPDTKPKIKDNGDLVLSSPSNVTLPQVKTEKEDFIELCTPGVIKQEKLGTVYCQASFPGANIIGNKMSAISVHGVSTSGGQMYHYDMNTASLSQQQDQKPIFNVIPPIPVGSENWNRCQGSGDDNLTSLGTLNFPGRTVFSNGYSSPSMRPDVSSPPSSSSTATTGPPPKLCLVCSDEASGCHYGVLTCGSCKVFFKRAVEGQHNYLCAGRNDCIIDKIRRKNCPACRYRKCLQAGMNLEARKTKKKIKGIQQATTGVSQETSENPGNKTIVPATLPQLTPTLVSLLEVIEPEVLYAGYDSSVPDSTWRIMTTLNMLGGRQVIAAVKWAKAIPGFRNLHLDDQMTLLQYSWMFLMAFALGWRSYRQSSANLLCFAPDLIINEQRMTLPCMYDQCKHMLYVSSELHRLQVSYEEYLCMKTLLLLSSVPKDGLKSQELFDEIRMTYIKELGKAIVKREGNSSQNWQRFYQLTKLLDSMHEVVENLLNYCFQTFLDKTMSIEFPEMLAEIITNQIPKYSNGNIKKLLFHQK

[3] = target: Glucocorticoid receptor (Homo sapiens) (UniProt P04150); assay: GR-EFC Redistribution (AID 451; calls by dose curve; also: potency is read from the fitted curve at half-maximal effect); details: CHO-K1 GR-EFC translocation, beta-gal luminescence, 2 h
How it was run: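 Translocation of GR-ED fusion to nuclear EA restores b-gal, read by luminescence after 1 h room-temperature detection. Engineered CHO-K1 biosensor cells, 1,000/well, exposed 2 h at 37 C to titrations up to 46 uM final.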

[4] = target: 3',5'-cyclic-AMP phosphodiesterase 4B (Homo sapiens) (UniProt Q07343); assay: qHTS Assay for Inhibitors of PDE-IV (AID 607; active = well fitted activation curve with a large enough effect in the main read-out, with a control signal flat, not every such curve was filed as active)
Sequence of 3',5'-cyclic-AMP phosphodiesterase 4B (Homo sapiens) (Q07343 whole entry, looked up): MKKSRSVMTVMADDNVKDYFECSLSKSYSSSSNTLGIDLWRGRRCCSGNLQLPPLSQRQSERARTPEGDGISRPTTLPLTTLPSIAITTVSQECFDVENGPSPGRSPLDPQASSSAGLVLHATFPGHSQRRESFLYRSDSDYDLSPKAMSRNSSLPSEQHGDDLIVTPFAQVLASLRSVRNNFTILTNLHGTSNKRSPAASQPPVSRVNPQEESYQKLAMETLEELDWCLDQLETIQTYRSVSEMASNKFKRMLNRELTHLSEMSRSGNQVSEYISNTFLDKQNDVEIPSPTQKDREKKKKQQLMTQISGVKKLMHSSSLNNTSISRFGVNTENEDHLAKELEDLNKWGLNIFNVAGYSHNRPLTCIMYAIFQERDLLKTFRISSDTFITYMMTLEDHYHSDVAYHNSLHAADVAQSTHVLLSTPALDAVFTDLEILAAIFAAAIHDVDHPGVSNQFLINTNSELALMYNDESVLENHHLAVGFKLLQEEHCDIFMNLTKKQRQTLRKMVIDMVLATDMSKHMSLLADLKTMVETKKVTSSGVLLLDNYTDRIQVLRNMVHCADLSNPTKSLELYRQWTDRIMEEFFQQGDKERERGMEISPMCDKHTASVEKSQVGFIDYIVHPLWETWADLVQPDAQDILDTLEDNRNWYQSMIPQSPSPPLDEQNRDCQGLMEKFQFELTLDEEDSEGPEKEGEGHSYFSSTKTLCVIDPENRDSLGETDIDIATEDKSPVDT
How it was run: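 ACTOne HEK293 cells carry a modified cAMP-gated CNG channel and express endogenous PDE4; plated 1000 cells/well, compounds up to 22.9 uM final. Membrane-potential dye fluorescence (ex 535/em 590) was read; parental cells received 10 uM forskolin + 100 uM RO 20-1724.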

[5] = target: Cytochrome P450 2C9 (Homo sapiens) (UniProt P11712); assay: qHTS Assay for Inhibitors and Substrates of Cytochrome P450 2C9 (AID 883); also: nearly all actives have a fitted effect of over 60% in size; also: potency is read from the fitted curve at half-maximal effect
Sequence of Cytochrome P450 2C9 (Homo sapiens) (P11712 whole entry, looked up): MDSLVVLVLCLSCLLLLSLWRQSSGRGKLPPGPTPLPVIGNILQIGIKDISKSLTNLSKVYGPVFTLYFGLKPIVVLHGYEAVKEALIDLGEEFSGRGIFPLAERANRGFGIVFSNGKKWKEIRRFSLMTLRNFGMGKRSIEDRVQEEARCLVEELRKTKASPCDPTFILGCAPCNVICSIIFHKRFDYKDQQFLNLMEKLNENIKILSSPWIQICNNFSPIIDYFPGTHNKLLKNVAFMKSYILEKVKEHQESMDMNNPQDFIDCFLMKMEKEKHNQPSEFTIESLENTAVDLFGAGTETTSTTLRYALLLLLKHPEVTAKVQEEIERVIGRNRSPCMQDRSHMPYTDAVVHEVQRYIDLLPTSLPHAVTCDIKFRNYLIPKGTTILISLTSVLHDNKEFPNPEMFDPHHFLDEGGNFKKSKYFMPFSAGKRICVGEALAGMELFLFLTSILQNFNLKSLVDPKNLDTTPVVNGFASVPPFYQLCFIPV
How it was run: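 Luminescent read-out of deoxyluciferin hydroxylation, normalized to 57uM sulphaphenazole (AC100). Reaction: 10nM enzyme, 100uM Luciferin-H (equal to KM), 25mM KPO4, 10 min compound preincubation, then 60 min with NADPH regeneration, both at 37C.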

[6] = target: Cytochrome P450 2D6 (Homo sapiens) (UniProt P10635); assay: qHTS Assay for Inhibitors and Substrates of Cytochrome P450 2D6 (AID 891); also: nearly all actives have a fitted effect of over 60% in size; also: potency is read from the fitted curve at half-maximal effect
Sequence of Cytochrome P450 2D6 (Homo sapiens) (P10635 whole entry, looked up): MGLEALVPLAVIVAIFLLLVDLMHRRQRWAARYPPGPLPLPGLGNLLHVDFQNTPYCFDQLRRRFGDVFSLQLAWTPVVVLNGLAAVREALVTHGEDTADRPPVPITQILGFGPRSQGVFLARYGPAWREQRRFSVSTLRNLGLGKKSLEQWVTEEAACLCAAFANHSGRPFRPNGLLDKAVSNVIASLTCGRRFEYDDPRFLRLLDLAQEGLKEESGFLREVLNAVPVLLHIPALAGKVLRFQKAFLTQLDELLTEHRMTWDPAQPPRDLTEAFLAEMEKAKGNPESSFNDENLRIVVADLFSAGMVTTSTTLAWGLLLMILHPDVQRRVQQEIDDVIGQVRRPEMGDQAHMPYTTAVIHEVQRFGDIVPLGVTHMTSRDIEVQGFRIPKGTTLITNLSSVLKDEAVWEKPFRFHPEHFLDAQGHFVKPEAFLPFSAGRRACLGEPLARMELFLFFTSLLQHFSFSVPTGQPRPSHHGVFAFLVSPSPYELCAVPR
How it was run: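 Luminescent read-out of luciferin formed by 5 nM human CYP2D6 demethylating 30 uM Luciferin-ME EGE (Km level) over 60 min at room temperature after NADPH regeneration addition. Data normalized to full inhibition by 1.43 uM quinidine.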

[7] = target: Cytochrome P450 2C19 (Homo sapiens) (UniProt P33261); assay: qHTS Assay for Inhibitors and Substrates of Cytochrome P450 2C19 (AID 899); also: nearly all actives have a fitted effect of over 60% in size; also: potency is read from the fitted curve at half-maximal effect
Sequence of Cytochrome P450 2C19 (Homo sapiens) (P33261 whole entry, looked up): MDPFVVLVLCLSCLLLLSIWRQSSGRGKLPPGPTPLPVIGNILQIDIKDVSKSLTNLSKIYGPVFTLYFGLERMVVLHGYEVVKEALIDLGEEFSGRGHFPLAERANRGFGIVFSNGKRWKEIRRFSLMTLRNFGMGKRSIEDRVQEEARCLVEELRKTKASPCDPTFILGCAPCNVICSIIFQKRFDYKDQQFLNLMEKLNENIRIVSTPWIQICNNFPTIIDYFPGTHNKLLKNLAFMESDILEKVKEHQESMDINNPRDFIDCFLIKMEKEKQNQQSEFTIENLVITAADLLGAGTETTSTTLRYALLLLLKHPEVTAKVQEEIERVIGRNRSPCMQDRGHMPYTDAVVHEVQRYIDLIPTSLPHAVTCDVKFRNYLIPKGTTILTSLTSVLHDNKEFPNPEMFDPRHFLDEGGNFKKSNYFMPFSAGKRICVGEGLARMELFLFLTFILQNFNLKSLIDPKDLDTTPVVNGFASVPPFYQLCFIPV
How it was run: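 Luminescence readout of luciferin formed from 10uM Luciferin-H EGE (KM level) by 5 nM CYP2C19 in 50mM KPO4. 60 min NADPH-driven reaction at 37C after 10 min compound preincubation; data scaled to 57uM ketoconazole inhibition.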

[8] = target: Cytochrome P450 3A4 (Homo sapiens) (UniProt P08684); assay: qHTS Assay for Inhibitors and Substrates of Cytochrome P450 3A4 (AID 884); also: nearly all actives have a fitted effect of over 50% in size; also: potency is read from the fitted curve at half-maximal effect
Sequence of Cytochrome P450 3A4 (Homo sapiens) (P08684 whole entry, looked up): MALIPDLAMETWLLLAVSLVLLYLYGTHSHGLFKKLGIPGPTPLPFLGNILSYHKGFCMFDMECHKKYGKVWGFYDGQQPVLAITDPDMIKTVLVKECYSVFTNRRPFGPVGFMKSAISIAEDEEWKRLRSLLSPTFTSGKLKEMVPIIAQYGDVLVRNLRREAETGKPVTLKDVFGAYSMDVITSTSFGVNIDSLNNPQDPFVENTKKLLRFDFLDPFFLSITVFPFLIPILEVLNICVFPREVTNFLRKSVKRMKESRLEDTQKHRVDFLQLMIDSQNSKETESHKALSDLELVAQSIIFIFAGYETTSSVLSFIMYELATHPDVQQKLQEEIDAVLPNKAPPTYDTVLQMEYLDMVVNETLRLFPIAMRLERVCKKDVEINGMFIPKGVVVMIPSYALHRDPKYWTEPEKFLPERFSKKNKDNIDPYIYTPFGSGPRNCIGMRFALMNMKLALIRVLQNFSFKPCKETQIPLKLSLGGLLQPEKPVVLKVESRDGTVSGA
How it was run: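 Luminescent readout of luciferin produced by CYP3A4 (20 nM) dealkylation of Luciferin-PPXE, 25 uM (its KM). NADPH-driven reaction ran 60 min at RT after 10 min compound preincubation; data scaled to 57 uM ketoconazole as 100% inhibition.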

[9] = target: Cytochrome P450 3A4 (Homo sapiens) (UniProt P08684); assay: qHTS Assay for Activators of Cytochrome P450 3A4 (AID 885); also: nearly all actives have a fitted effect of over 65% in size
How it was run: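 CYP3A4 activity: Luciferin-PPXE O-dealkylation, 25uM substrate, 200mM KPO4, RT throughout. Read-out is luciferase luminescence; higher values reflect activation.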

[10] = target: DNA dC->dU-editing enzyme APOBEC-3G (Homo sapiens) (UniProt Q9HC16); assay: qHTS for inhibitors of Vif-A3G interactions: Validation (AID 588379)
Sequence of DNA dC->dU-editing enzyme APOBEC-3G (Homo sapiens) (Q9HC16 whole entry, looked up): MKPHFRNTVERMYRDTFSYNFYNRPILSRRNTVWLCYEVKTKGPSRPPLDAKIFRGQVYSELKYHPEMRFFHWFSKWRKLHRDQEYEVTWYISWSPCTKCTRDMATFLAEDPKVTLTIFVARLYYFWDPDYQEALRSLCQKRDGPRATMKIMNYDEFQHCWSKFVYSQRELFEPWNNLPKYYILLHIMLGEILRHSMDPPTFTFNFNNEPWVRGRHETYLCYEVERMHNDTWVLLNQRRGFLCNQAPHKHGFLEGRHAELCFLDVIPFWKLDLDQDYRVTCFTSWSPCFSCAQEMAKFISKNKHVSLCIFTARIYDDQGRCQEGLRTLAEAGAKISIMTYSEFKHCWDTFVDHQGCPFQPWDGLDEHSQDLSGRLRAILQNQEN
How it was run: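 Yellow fluorescence (Ex 488, Em 500-530) of Vif-coexpressing HeLa A3G-eYFP cells, scanned by Acumen cytometer, reports blocked A3G degradation. Cells plated at 700/well overnight at 37 deg C before compound addition, then a further overnight compound incubation at 37 deg C.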

[11] = target: Mitogen-activated protein kinase 10 (Mus musculus) (UniProt Q61831); assay: JNK3 AlphaScreen Assay (AID 530; active = well fitted curve in either direction with a large enough effect, not every such curve was filed as active;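 also: kinase came from lysate of stimulated human HepG2 cells; signal reports phosphorylation of biotinylated GST-cJun 1-79 at Ser73 with 10 µM ATP; series mostly up to about 57 µM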)
How it was run: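 Kinase buffer: 20 mM Tris-HCl pH 7.6, 10 mM MgCl2, 1 mM DTT, 0.1 mM Na3VO4, 0.01% Tween-20; ATP 10 uM. Substrate biotin-GST-cJun(1-79), enzyme from activated HepG2 lysates. Detection by Ser73 phospho-antibody AlphaScreen.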

| Structure (SMILES) | Potency [1] | Potency [2] [µM] | Potency [3] [µM] | Potency [4] | Potency [5] | Potency [6] | Potency [7] | Potency [8] | Potency [9] | outcome [10] | Potency [11] |
| --- | --- | --- | --- | --- | --- | --- | --- | --- | --- | --- | --- |
| O=c1c(O)c(-c2ccc(O)c(O)c2)oc2c(OC[C@H]3O[C@@H](O)[C@@H](O)[C@H](O)[C@@H]3O)c(O)cc(O)c12 | inactive | > 46 | > 46 | inactive | inactive | inactive | inactive | – | – | – | – |
| C[C@@H]1C[C@@]2(C)Oc3ccccc3[C@H]3OC[C@]1(COC(=O)Nc1ccccc1)[C@@H](C)[C@@H]32 | 15.8 µM (active) | > 46 | > 46 | – | – | inactive | 10 µM (active) | – | – | – | – |
| O=C1C=CC2=C3c4cc(O)c(O)cc4C[C@@]3(O)COC2=C1O | 39.8 µM (active) | > 46 | > 46 | – | 3.98 µM (active) | 25.1 µM (active) | – | – | – | – | – |
| COc1cccc(-c2oc3ccccc3c(=O)c2O)c1 | 0.2 µM (active) | > 46 | > 46 | – | 12.6 µM (active) | – | – | 12.6 µM (active) | inactive | inactive | – |
| O=c1ccn([C@H]2O[C@H](CO)[C@@H](O)[C@@H]2O)c(=O)[nH]1 | inactive | > 46 | – | inactive | – | inactive | inactive | – | – | – | inactive |
| COc1cc(-c2cc(=O)c3ccccc3o2)ccc1O | 0.0794 µM (active) | > 46 | > 46 | inactive | 6.31 µM (active) | 31.6 µM (active) | 6.31 µM (active) | 15.8 µM (active) | inactive | inactive | – |
| CCCc1c(OCCCOc2ccc(OCC(=O)O)cc2)ccc(CC=O)c1O | 31.6 µM (active) | > 46 | > 46 | inactive | – | – | – | – | – | inactive | – |
| C=C1CC[C@@H](O)C/C1=C/C=C1\CCC[C@]2(C)[C@@H]1CC[C@H]2[C@@H](C)/C=C\[C@@H](C)C(C)C | inactive | > 46 | > 46 | – | 20 µM (active) | inactive | 20 µM (active) | – | – | – | inactive |
| O=c1c(O)c(-c2ccc(O)c(O)c2)oc2ccccc12 | 0.251 µM (active) | > 46 | > 46 | – | – | – | – | – | inactive | – | – |
| Cc1ccc2oc(-c3ccccc3)c(O)c(=O)c2c1 | 0.398 µM (active) | > 46 | > 46 | inactive | – | inactive | inactive | inactive | – | inactive | – |
| CC(C)=CCC/C(C)=C/COc1c2ccoc2cc2oc(=O)ccc12 | 0.316 µM (active) | > 46 | > 46 | – | 0.0316 µM (active) | 0.0631 µM (active) | 0.01 µM (active) | – | – | – | – |
| C=C1C(=O)O[C@H]2C[C@@]3(C)CCCC(=C)[C@@H]3C[C@H]12 | 20 µM (active) | > 46 | > 46 | – | – | – | 2.51 µM (active) | – | – | – | inactive |
| O=c1c2ccccc2oc2cc(O)c([C@@H]3COC[C@@H](CO)[C@@H](O)[C@@H](O)[C@H]3O)c(O)c12 | inactive | > 46 | > 46 | inactive | inactive | inactive | inactive | – | – | – | – |
| Nc1ccccc1C(=O)C[C@@H](N)C(=O)O | inactive | > 46 | > 46 | – | – | inactive | inactive | – | – | – | inactive |
| O=c1cc(-c2ccccc2)oc2cc(O[C@H]3O[C@H](CO)[C@@H](O)[C@H](O)[C@@H]3O)c(O)c(O)c12 | inactive | > 46 | > 46 | – | inactive | inactive | inactive | – | – | – | – |
| O=c1cc(-c2ccccc2O)oc2ccc3ccccc3c12 | 1 µM (active) | > 46 | > 46 | – | – | 20 µM (active) | – | – | inactive | inactive | – |
| CC(=O)Oc1ccc(/C=C\C(=O)C[C@@H]2O[C@@H](Oc3cc(OC(C)=O)c4c(c3)O[C@@H](c3ccc(OC(C)=O)cc3)CC4=O)[C@H](OC(C)=O)[C@H](OC(C)=O)[C@@H]2OC(C)=O)cc1 | inactive | > 46 | > 46 | – | inactive | inactive | inactive | – | – | – | inactive |
| COc1ccc(-c2oc3cc(OC)c(OC(C)=O)c(OC)c3c(=O)c2OC)cc1OC(C)=O | 12.6 µM (active) | > 46 | > 46 | – | – | inactive | – | 5.01 µM (active) | inactive | inactive | – |
| CC(C)C[C@@H](CC(=O)N[C@@H](CCC(=O)O)CC(=O)O)NC(=O)[C@@H]1CNCC[C@H]1NC(=O)C[C@H](CCCN)NC(=O)C[C@H](CO)NC(=O)[C@@H]1CCCC[C@H]1N | inactive | – | > 46 | inactive | – | inactive | inactive | – | – | – | inactive |
| CC(C)C[C@@H](CC(=O)N[C@@H](CCC(=O)O)CC(=O)O)NC(=O)[C@@H]1CNCC[C@H]1NC(=O)C[C@H](CCCN)NC(=O)C[C@H](Cc1ccccc1)NC(=O)[C@@H]1CCCC[C@H]1N | 25.1 µM (active) | – | > 46 | inactive | inactive | inactive | inactive | – | – | – | inactive |
| CC(C)C[C@@H](CC(=O)N[C@H](CC(=O)N[C@@H]1CCNC[C@H]1C(=O)N[C@H](CC(=O)N[C@@H](CCC(=O)O)CC(=O)O)Cc1ccccc1)C(C)C)NC(=O)[C@@H]1CCCC[C@H]1N | inactive | – | > 46 | inactive | – | inactive | – | – | – | – | inactive |
| CC(C)C[C@@H](CC(=O)N[C@@H](CCC(=O)O)CC(=O)O)NC(=O)[C@@H]1CCCC[C@H]1NC(=O)C[C@@H](NC(=O)C[C@H](Cc1c[nH]c2ccccc12)NC(=O)[C@@H]1CNCC[C@H]1N)C(C)C | inactive | – | > 46 | inactive | inactive | inactive | inactive | – | – | – | inactive |
| CC(C)C[C@@H](CC(=O)N[C@@H](CCCN)CC(=O)N[C@@H]1CCCC[C@H]1C(=O)N[C@H](CC(=O)N[C@@H](CCC(=O)O)CC(=O)O)Cc1ccccc1)NC(=O)[C@@H]1CCCC[C@H]1N | inactive | – | > 46 | inactive | – | inactive | – | – | – | – | inactive |
| CC(C)C[C@@H](CC(=O)N[C@H](CC(=O)N[C@@H]1CCCC[C@H]1C(=O)N[C@H](CC(=O)N[C@@H](CCC(=O)O)CC(=O)O)CC(C)C)C(C)C)NC(=O)[C@@H]1CCCC[C@H]1N | inactive | – | > 46 | inactive | – | inactive | – | – | – | – | inactive |
| NCCC[C@@H](CC(=O)N[C@@H]1CCCC[C@H]1C(=O)N[C@H](CC(=O)N[C@@H](CCC(=O)O)CC(=O)O)Cc1c[nH]c2ccccc12)NC(=O)C[C@H](Cc1c[nH]c2ccccc12)NC(=O)[C@@H]1CNCC[C@H]1N | inactive | – | > 46 | inactive | – | inactive | inactive | – | – | – | inactive |
| CC(C)C[C@@H](CC(=O)N[C@@H](CCC(=O)O)CC(=O)O)NC(=O)[C@@H]1CCCC[C@H]1NC(=O)C[C@H](CCCN)NC(=O)C[C@H](CO)NC(=O)[C@@H]1CNCC[C@H]1N | inactive | – | > 46 | inactive | – | inactive | inactive | – | – | – | inactive |
